The panel holds about 83,000 compounds, 20% with a hit somewhere; the sample as a whole holds those more often.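 For each line, cells grew in 96-well plates with the test compound present at a single concentration for 48 hours.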 Unmarked numbers belong to inactive results. Activity calls are given as the source filed them. The calls were made as follows: active = growth percent below 10; inactive = the rest.
tested on: MDA-MB-468 breast; test: NCI-60 one-dose screen, 48 h (100 = growth as untreated, 0 = no growth, -100 = all killed); conditions: 10 µM unless noted

Row | SMILES | growth
1 | CCCCOc1ccc(/C=C2/SC(N3CCOCC3)=NC2=O)cc1OCC | 97.8%
2 | CC[C@@H](C(=O)[C@H](C)[C@H](O)[C@@H](C)[C@H]1O[C@H]([C@@H](CC)C(=O)O)CC[C@H]1C)C1O[C@]2(C=C[C@@H](O)[C@]3(CC[C@@](C)([C@H]4CC[C@](O)(CC)[C@H](C)O4)O3)O2)[C@H](C)C[C@@H]1C (stereo not given in full) | 0.843% (active)
3 | NS(=O)(=O)c1ccc(CCN2C(=O)c3cc(Cl)c(Cl)cc3C2=O)cc1 | 119%
4 | C=C1CC[C@@H]2[C@](C)(COC(C)=O)[C@H](OC(C)=O)CC[C@@]2(C)[C@@H]1CC(Nc1ccc(S(=O)(=O)Nc2nc(C)cc(C)n2)cc1)C1=CCOC1=O (stereo not given in full) | 41%
5 | CNC(=O)c1cc(Oc2ccc3nc(NC(=O)c4cc(C)cc(C)c4)sc3c2)ccn1 | 50.2%
6 | COC(=O)C(CC(=O)c1ccc(-c2ccccc2)cc1)c1ccccc1 (stereo not given) | 52.5%
7 | CC(C)(C)n1cc(-c2ccnc(NCCCNS(=O)(=O)c3ccc(Cl)cc3)c2)c(-c2cccc(O)c2)n1 | -44.5% (active)
8 | c1csc(-c2cn3nc(-c4c[nH]c5ccccc45)sc3n2)c1 | 19.4%
9 | Cc1ccc2c(c1)c(Sc1ccc(C(=O)NO)cc1)c1n2CN(C)CC1 | -19.3% (active)
10 | IC(I)I | 106%
11 | OCC12CCCC(CO)(COC1)C2O (stereo not given) | 109%
12 | c1csc([C@@H]2C[C@@H]3Cc4ccc5ccccc5c4N2O3)c1 | 99.2%
13 | CCN1CCN(c2cc(C)nc(NCc3cc(Nc4ccnc5cc(Cl)ccc45)ccc3F)n2)CC1 | 47.4%
14 | COc1ccc(/C=N/Nc2nc(N/N=C/c3ccc(OC)cc3O)nc(N3CCOCC3)n2)c(O)c1 | 63.1%
15 | Cc1nc2cnc(N)c(C#Cc3cncc(C(=O)Nc4ccc(CN5CCN(C)CC5)c(C(F)(F)F)c4)c3)c2nc1C | 55.8%
16 | NS(=O)(=O)c1ccc(C(=O)N/N=C(\CS(=O)(=O)c2ccccc2)c2cc3cc(Br)ccc3o2)cc1 | 78.9%
17 | CN(C)CCOc1nc2c3cc([N+](=O)[O-])ccc3nn2c2ccccc12 | 60.2%
18 | Clc1ccc(/C=C/c2nc(Nc3ccc(Cl)cc3)c3ccccc3n2)cc1 | 110%
19 | COc1ccc(/C=C/C(=O)c2cc3c(N)c(C(=O)Nc4ccc(OC)cc4)sc3nc2C)cc1 | 11.6%
20 | COc1cc(-c2ccc(-c3ccc(C(=N)N)nc3)s2)cc(OC)c1OC | 22.4%

Row | SMILES | growth
21 | Cn1c2ccccc2c2c3c(c4c5ccccc5n(CCCCCC#N)c4c21)C(=O)N(O)C3=O | -49.5% (active)
22 | C#CC[C@@H]1C[C@]2(C)[C@H]3CC=C4[C@H]5[C@@H](C)[C@H](C)CC[C@]5(C(=O)NCCCN5CCN(CCCN)CC5)CC[C@@]4(C)[C@]3(C)CC[C@H]2C(C)(C)[C@H]1OC(C)=O | -72.9% (active)
23 | CCOC(=O)c1cc(C(=O)c2cc(OC)c(OC)c(OC)c2)n2ccc(-c3ccncc3)cc12 | 99.1%
24 | Cc1oc2ncnc(Nc3ccccc3)c2c1C(=O)NCCO | 109%
25 | COc1cccc2c(=O)c3c(sc12)c(NCCCNCCO)nc1ccccc13 | 71.3%
26 | CC(C)(O)c1cccc(F)c1 | 93.8%
27 | CCOC(=O)Nc1ccc(-c2ccc3c(c2)NC(=O)/C3=C\c2ccc[nH]2)cc1 | -8.48% (active)
28 | CCCCCCCCCCCCCCCCN=C(CC(=O)O)C(=O)O | 95.2%
29 | CCC(O)(C(c1ccccc1)c1ccccn1)C(c1ccccc1)c1ccccn1 (stereo not given) | 114%
30 | CC(C)C[C@H](C(=O)O)N(C)C(=O)[C@@H]1CCCN1C(=O)[C@H](C)OC(=O)[C@H](CCC(N)=O)NC(=O)[C@@H]1CCC(=O)N1 | 107%
31 | Cc1ccc(-c2cc(-c3ccc(C)cc3)nc(N3CCN(CCNc4ccnc5cc(Cl)ccc45)CC3)n2)cc1 | 36.4%
32 | CCOc1nc(-c2ccccc2)cc2c(O)c(C(=O)NCCCO)[nH]c(=O)c12 | 95%
33 | C=C1C(=O)O[C@H]2[C@H]1CC/C(COC(=O)N[C@H](Cc1c[nH]c3ccccc13)C(=O)OC)=C\CC[C@@]1(C)O[C@@H]21 | 22.5%
34 | COc1ccc2c(c1OC)C(=O)O[C@H]2[C@H]1c2c(cc3c(c2OC)OCO3)CCN1C | 90.3%
35 | CCCC(=O)Oc1ccc2ccccc2c1 | 94%
36 | CCCCCCCCCCCCCCCCCCNC(=S)N/N=C/c1ccc(OC)c(OC)c1 | 93.5%
37 | Cc1ccc(/C=C(/C#N)n2nnc3cccc(F)c32)cc1 | -16.1% (active)
38 | CCOc1ccc2[nH]c(=S)sc2c1 | 107%
39 | C/C(=N\Nc1ccc([N+](=O)[O-])cn1)c1ccc(N)cc1 | 99.7%
40 | Cc1ccc(S(=O)(=O)NCC[C@@H]2C[C@H]2c2cc3ccccc3s2)cc1 | 83.7%

— PubChem BioAssay (NCI)
